Common to all, as to assay: DAPPL (digital affinity profiling via proximity ligation, sequencing); 10 mM Tris-HCl pH 7.5, 50 mM NaCl, 1 mM DTT, 4% glycerol, room temperature, 30 min; GST-TFs on glutathione beads, 16-mer random dsDNA library, 0.1% formaldehyde crosslink after washing; high values mean tight binding
Details in all cases: protein: recombinant; tags: N-terminal GST; dsDNA, one strand shown

The target of assay [1] is T1, ERF (Homo sapiens, UniProt P50548 1-548).
T1 sequence: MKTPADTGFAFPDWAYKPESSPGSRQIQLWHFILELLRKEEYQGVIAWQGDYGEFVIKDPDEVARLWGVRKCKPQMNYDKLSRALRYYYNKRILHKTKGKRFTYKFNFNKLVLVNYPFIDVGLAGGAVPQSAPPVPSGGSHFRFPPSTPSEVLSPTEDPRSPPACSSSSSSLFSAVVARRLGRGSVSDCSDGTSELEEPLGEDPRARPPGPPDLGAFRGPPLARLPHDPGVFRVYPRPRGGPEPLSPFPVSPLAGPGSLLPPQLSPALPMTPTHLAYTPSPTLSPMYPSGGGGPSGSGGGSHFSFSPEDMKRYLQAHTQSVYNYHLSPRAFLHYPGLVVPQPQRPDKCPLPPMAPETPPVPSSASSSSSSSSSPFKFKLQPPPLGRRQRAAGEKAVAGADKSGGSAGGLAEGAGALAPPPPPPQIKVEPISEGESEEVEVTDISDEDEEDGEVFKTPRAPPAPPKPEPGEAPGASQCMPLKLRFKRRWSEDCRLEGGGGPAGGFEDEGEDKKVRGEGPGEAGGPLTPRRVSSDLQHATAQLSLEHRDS
A digest of the protocol: (§1)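 Each value of binding signal is a hexamer's read frequency for a factor divided by the same hexamer's frequency in the tag-only sample. Barcoded, bead-captured GST fusions of human transcription factors made in yeast were pooled with that sample and incubated with 200 nmole of a random double-stranded 16-mer DNA library in Tris/NaCl/DTT/glycerol buffer at room temperature for 30 min. Washing, 0.1% formaldehyde crosslinking, proximity ligation, PCR and Illumina NextSeq500 sequencing followed.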

Assay [2] has as its target T2, ETV3L (Homo sapiens, UniProt Q6ZN32 1-361).
T2 sequence: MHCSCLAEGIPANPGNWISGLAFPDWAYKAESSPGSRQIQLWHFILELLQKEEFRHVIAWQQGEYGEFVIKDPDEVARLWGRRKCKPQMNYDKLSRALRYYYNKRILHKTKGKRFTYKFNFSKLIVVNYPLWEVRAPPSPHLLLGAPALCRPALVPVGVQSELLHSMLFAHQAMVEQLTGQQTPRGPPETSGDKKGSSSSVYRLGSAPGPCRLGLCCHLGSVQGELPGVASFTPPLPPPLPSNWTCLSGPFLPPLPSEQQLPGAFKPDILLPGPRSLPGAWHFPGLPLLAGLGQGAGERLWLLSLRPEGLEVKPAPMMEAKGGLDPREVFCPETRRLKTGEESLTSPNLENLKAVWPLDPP
A digest of the protocol: as §1

Assay [3] addresses T3, ETS2 (Homo sapiens, UniProt P15036 1-469).
T3 sequence: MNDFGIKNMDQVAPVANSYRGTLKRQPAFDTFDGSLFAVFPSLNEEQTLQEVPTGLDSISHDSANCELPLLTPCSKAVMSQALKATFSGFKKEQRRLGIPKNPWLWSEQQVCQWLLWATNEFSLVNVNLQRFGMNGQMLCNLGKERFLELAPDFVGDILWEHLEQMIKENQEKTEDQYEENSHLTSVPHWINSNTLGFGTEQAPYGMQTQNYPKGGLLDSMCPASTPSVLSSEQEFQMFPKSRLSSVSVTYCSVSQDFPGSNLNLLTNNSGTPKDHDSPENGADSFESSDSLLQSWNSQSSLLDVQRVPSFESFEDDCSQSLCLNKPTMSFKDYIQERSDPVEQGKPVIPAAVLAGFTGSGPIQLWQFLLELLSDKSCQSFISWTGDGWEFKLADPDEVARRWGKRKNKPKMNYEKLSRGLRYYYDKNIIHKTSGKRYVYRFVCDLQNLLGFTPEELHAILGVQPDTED
A digest of the protocol:
as §1

In assay [4] the target is T4, SPDEF (Homo sapiens, UniProt O95238 1-335).
T4 sequence: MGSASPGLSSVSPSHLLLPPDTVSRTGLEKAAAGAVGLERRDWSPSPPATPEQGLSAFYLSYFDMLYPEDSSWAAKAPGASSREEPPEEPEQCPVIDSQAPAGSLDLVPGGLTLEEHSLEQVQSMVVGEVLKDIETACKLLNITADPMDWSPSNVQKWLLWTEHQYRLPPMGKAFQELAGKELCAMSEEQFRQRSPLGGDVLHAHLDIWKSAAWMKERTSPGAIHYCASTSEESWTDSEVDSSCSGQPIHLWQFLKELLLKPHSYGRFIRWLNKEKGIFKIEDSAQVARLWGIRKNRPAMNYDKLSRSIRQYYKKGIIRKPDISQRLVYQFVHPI
A digest of the protocol: as §1

The target of assay [5] is T5, ETV7 (Homo sapiens, UniProt Q9Y603 1-341).
T5 sequence: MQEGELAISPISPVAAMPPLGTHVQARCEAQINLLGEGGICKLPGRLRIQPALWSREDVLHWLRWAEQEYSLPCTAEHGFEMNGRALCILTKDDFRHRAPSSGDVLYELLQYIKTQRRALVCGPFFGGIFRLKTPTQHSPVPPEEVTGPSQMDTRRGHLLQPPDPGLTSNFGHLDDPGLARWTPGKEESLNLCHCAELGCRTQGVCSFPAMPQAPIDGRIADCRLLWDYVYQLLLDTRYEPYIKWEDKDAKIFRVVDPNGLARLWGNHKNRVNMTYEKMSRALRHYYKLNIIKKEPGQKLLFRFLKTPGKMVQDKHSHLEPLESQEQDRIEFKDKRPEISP
Put shortly:
as §1

Assay [6] addresses T6, ELF5 (Homo sapiens, UniProt Q9UKW6-2 1-255).
T6 sequence: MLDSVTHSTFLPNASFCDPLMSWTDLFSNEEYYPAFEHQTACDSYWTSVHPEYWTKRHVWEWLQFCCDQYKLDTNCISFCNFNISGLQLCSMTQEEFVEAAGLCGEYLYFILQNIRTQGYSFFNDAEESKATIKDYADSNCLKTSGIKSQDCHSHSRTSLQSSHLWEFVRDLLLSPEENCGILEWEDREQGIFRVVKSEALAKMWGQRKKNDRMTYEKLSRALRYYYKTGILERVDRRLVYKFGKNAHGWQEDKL
A digest of the protocol: as §1

Assay [7] addresses ETV6 (Homo sapiens, UniProt P41212 1-452). Put shortly: as §1
The target in assay [8] is T7, ETV3 (Homo sapiens, UniProt P41162-2 1-143).
T7 sequence: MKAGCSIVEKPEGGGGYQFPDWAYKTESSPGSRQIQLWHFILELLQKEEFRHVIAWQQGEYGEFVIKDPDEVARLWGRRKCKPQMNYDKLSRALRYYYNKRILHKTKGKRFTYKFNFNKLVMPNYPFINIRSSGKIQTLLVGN
Put shortly: as §1

ETV6, sequence (P41212 whole entry): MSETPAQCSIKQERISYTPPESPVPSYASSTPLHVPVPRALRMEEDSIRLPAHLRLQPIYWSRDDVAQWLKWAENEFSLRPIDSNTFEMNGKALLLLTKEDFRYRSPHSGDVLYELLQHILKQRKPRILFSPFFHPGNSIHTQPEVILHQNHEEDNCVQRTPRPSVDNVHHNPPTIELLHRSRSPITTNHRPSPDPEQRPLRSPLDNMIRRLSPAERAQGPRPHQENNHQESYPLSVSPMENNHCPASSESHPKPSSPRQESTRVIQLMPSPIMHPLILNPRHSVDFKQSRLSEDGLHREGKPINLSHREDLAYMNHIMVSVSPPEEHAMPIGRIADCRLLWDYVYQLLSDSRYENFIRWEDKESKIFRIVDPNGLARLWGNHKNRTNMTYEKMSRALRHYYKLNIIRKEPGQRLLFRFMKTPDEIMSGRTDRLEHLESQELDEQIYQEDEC

With ATCCCA, the binding signal in assay [1] was 1.21 fold enrichment (6-mer frequency, TF over GST control); in assay [2] it was 1.1 fold enrichment (6-mer frequency, TF over GST control); in assay [3] it was 1.03 fold enrichment (6-mer frequency, TF over GST control); in assay [4] it was 1.1 fold enrichment (6-mer frequency, TF over GST control); in assay [5], 1.2 fold enrichment (6-mer frequency, TF over GST control); in assay [6], 1.17 fold enrichment (6-mer frequency, TF over GST control). Moreover, the binding signal in assay [7] is 1.12 fold enrichment (6-mer frequency, TF over GST control).
In the case of TGTGTT, the binding signal in assay [1] was 1.08 fold enrichment (6-mer frequency, TF over GST control); in assay [2], 1.15 fold enrichment (6-mer frequency, TF over GST control); in assay [3], 1.06 fold enrichment (6-mer frequency, TF over GST control); in assay [4] it was 1.21 fold enrichment (6-mer frequency, TF over GST control); in assay [5], 1.19 fold enrichment (6-mer frequency, TF over GST control); in assay [6] it was 1.11 fold enrichment (6-mer frequency, TF over GST control). In addition, the binding signal in assay [7] is 1.08 fold enrichment (6-mer frequency, TF over GST control).
ATACGT: the binding signal in assay [1] is 1.11 fold enrichment (6-mer frequency, TF over GST control); in assay [2], 1.18 fold enrichment (6-mer frequency, TF over GST control); in assay [3], 1.19 fold enrichment (6-mer frequency, TF over GST control); in assay [4], 1.23 fold enrichment (6-mer frequency, TF over GST control); in assay [5] it was 1.1 fold enrichment (6-mer frequency, TF over GST control); in assay [6], 1.14 fold enrichment (6-mer frequency, TF over GST control). Further, the binding signal in assay [8] was 1.14 fold enrichment (6-mer frequency, TF over GST control); in assay [7], 1.14 fold enrichment (6-mer frequency, TF over GST control).
Turning to TCGAAT, the binding signal was 1.13 fold enrichment (6-mer frequency, TF over GST control) in assay [1]; 1.09 fold enrichment (6-mer frequency, TF over GST control) in assay [2]; 1.06 fold enrichment (6-mer frequency, TF over GST control) in assay [3]; 1.09 fold enrichment (6-mer frequency, TF over GST control) in assay [4]; 1.23 fold enrichment (6-mer frequency, TF over GST control) in assay [5]; 1.02 fold enrichment (6-mer frequency, TF over GST control) in assay [6]. The binding signal in assay [7] was 1.13 fold enrichment (6-mer frequency, TF over GST control).
With CAACTC, the binding signal in assay [1] was 1.26 fold enrichment (6-mer frequency, TF over GST control); in assay [2], 1.22 fold enrichment (6-mer frequency, TF over GST control); in assay [3] it was 1.26 fold enrichment (6-mer frequency, TF over GST control); in assay [4] it was 1.36 fold enrichment (6-mer frequency, TF over GST control); in assay [5] it was 1.12 fold enrichment (6-mer frequency, TF over GST control); in assay [6], 1.16 fold enrichment (6-mer frequency, TF over GST control). The binding signal is 1.31 fold enrichment (6-mer frequency, TF over GST control) in assay [8] and 1.29 fold enrichment (6-mer frequency, TF over GST control) in assay [7].
In the case of TACTCG, the binding signal in assay [1] is 1.3 fold enrichment (6-mer frequency, TF over GST control); in assay [2], 1.27 fold enrichment (6-mer frequency, TF over GST control); in assay [3] it was 1.28 fold enrichment (6-mer frequency, TF over GST control); in assay [4] it was 1.2 fold enrichment (6-mer frequency, TF over GST control); in assay [5], 1.27 fold enrichment (6-mer frequency, TF over GST control); in assay [6] it was 1.25 fold enrichment (6-mer frequency, TF over GST control). Besides, the binding signal in assay [8] was 1.28 fold enrichment (6-mer frequency, TF over GST control); in assay [7], 1.28 fold enrichment (6-mer frequency, TF over GST control).
In the case of TCGACG, the binding signal in assay [1] is 1.02 fold enrichment (6-mer frequency, TF over GST control); in assay [2] it was 1 fold enrichment (6-mer frequency, TF over GST control); in assay [3], 1.07 fold enrichment (6-mer frequency, TF over GST control); in assay [4], 1.05 fold enrichment (6-mer frequency, TF over GST control); in assay [5], 1.05 fold enrichment (6-mer frequency, TF over GST control); in assay [6], 1.01 fold enrichment (6-mer frequency, TF over GST control). Besides, the binding signal in assay [7] is 1.07 fold enrichment (6-mer frequency, TF over GST control).

The values above are taken from PMC7862700, “An all-to-all approach to the identification of sequence-specific readers for epigenetic DNA modifications on cytosine”.
